IL-1B inflam inh – inhibitors of inflammasome signaling (IL-1 beta secretion); 360,000 tested, 4.7% active; activity change, % at 57.5 µM; THP-1 LPS/ATP IL-1B secretion, AlphaLISA, 16 h; active compounds read low; AID 743279; in the data active = activity change below about -50%; inconclusive = mostly about -30% to -49%
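THP-1 cells pretreated 1 hr with compounds (up to 57.5 uM final), then stimulated with LPS (250 ng/mL final) plus ATP (1.25 mM final); secreted IL-1B measured by AlphaLISA after 16 hr, decreased signal indicating inhibition.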
DT40 TDP1 CPT – DT40-hTDP1 cell growth loss with CPT; 420,000 tested, 12% active; chicken DT40 Tdp1-/-;hTDP1 cells + 20 nM CPT, ATP luminescence, 48 h; AID 686979; Potency, µM (top dose mostly 46.2 µM), for inactives: at the top dose activity change, negative = growth inhibition, most hits filed as inhibitors; also: potency is read from the fitted curve at half-maximal effect; nearly all actives have a fitted effect of over 55% in size
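Cell growth measured by CellTiter-Glo luminescence after a minimum 48 h, 37 C compound exposure with 20 nM CPT in Tdp1-knockout DT40 cells stably expressing hTDP1, seeded 400/well; qHTS titration format.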
DT40 TDP1 no CPT – qHTS for Inhibitors of human tyrosyl-DNA phosphodiesterase 1 (TDP1): qHTS in cells in absence of CPT; Potency, µM (top dose mostly 46.2 µM), for the others: at the highest dose activity change, negative = growth inhibition, actives largely listed as inhibitors; DT40 Tdp1-/- hTDP1 cells, no CPT, ATP luminescence, 48 h; 420,000 tested, 15% active; AID 686978, 2013; also: potency is read from the fitted curve at half-maximal effect; nearly all actives have a fitted effect of over 55% in size
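Luminescent ATP content (CellTiter-Glo) served as the growth readout. Knockout chicken DT40 cells expressing human TDP1 were exposed to compounds without camptothecin for a minimum 48 hr at 37 °C.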
HT1080NT lethal – kills 2HG-producing HT-1080-NT fibrosarcoma cells. HT-1080-NT fibrosarcoma viability, CellTiter-Glo ATP luminescence, 48 h. AID 686970. 360,000 tested, 1.6% active. Potency, µM (series often up to 46.1 µM), without a hit: at the highest dose activity, negative = less viability, most hits filed as cytotoxic;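 also: NT is the 2HG producing partner of a matched IDH1 knockdown line; potency is read from the fitted curve at half-maximal effect; 0% = DMSO-treated cells and -100% = media-only wells without cells; nearly all actives have a fitted effect of over 55% in size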
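Toxicity toward the 2HG-producing NT line was scored as %Activity, normalised to DMSO and no-cell wells, from CellTiter-Glo luminescence after 48 hours' treatment.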
12-LOX inh – blocks human arachidonate 12S-lipoxygenase. P18054. purified 12hLO, xylenol orange hydroperoxide absorbance. Potency, µM (top dose mostly 108 µM), for inactives: at the highest dose activity change, negative = inhibition, usual class: inhibitors. 580,000 tested, 1.1% active; also: potency is read from the fitted curve at half-maximal effect
Target sequence (P18054 whole entry, looked up): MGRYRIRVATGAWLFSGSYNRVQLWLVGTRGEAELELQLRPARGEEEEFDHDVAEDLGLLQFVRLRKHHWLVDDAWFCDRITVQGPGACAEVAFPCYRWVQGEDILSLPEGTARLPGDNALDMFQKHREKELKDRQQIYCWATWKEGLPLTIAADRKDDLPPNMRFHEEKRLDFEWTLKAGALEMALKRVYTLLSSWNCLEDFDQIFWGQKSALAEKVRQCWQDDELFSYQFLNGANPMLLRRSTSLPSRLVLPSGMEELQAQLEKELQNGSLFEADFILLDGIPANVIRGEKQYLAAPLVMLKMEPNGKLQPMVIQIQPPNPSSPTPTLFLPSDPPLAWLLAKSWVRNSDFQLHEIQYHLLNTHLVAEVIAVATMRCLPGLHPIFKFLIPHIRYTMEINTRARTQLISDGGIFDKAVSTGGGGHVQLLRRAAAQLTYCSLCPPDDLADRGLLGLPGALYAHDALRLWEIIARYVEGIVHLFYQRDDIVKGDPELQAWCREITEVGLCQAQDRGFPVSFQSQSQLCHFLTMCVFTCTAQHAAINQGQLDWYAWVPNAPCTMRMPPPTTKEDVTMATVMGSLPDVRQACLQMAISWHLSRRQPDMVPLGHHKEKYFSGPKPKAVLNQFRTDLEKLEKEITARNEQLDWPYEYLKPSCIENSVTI
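Purified human 12hLO at 150 nM in 25 mM Hepes, 0.01% Triton X-100, pH 7.0, preincubated 15 min at room temperature with compound. Reaction started with 40 uM arachidonic acid, 30 min at room temperature. Hydroperoxide measured by Fe-xylenol orange, 573/405 nm absorbance ratio.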
HT1080 IDH1KD tx – HT-1080 IDH1 knockdown cell toxicity (counter line) | HT-1080 IDH1 knockdown viability, ATP luminescence, 48 h | Potency, µM (doses to about 46.1 µM), inactives show at the top dose activity, negative = toxicity, hits mostly cytotoxic | 360,000 tested, 2% active | AID 686971;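 also: potency is read from the fitted curve at half-maximal effect; 0% = DMSO wells and -100% = cell-free medium wells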
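Cytotoxicity counter-line: IDH1KD HT-1080, 48 h, CellTiter-Glo. Curves classed by r2, magnitude and activity.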
An asterisk follows results filed as active; [ ] = dose if it differs, or a comment. Many of the other results were omitted from the sample, so hits are more common in it than they were. Unless noted, calls follow the shape of the dose curve; as a rule, active = well fitted curve in the direction sought with a large enough effect; inconclusive = small, poorly fitted or top-dose-only effect, or another doubt; inactive = no such curve, though single readings can be large; an effect the other way counts as inactive or inconclusive. Unless noted, % is scaled to controls: 0 for no effect and ±100 for the full control effect.

Results for CC(C)(C)c1ccc(SC2=C[C@@]3(O)CC[C@@H](O)[C@@](Sc4ccc(C(C)(C)C)cc4)(C2=O)[C@H]3O)cc1 ?
IL-1B inflam inh: -89.6*; DT40 TDP1 CPT: 4.61µM*; DT40 TDP1 no CPT: 3.26µM*; HT1080NT lethal: 16.4µM*; 12-LOX inh: inconclusive; HT1080 IDH1KD tx: 14.6µM*

Results for Cc1ncoc1C(=O)N1CCCC(C(=O)c2cccc3ccccc23)C1 (configuration not stated) ?
IL-1B inflam inh: -0.5; DT40 TDP1 CPT: inconclusive; DT40 TDP1 no CPT: inconclusive; HT1080NT lethal: 0.0%; 12-LOX inh: 3.9%; HT1080 IDH1KD tx: 1.4%

What do the screens show for `COc1ccc(N(Cc2ccco2)C(=O)c2ccccc2F)cc1OC`?
IL-1B inflam inh: -5.5; DT40 TDP1 CPT: inconclusive; DT40 TDP1 no CPT: inconclusive; HT1080NT lethal: 3.8%; 12-LOX inh: 0.0%; HT1080 IDH1KD tx: -1.7%

Results for CCOC(=O)c1cccnc1NC(=O)c1ccccc1 ?
IL-1B inflam inh: 33.6; DT40 TDP1 CPT: 5.6%; DT40 TDP1 no CPT: inconclusive; HT1080NT lethal: 16.7%; 12-LOX inh: -4.9%; HT1080 IDH1KD tx: 13.9%

What do the screens show for `Fc1ccc(C2=CC(c3cccs3)n3nnnc3N2)cc1` (configuration not stated)?
IL-1B inflam inh: 39.7; DT40 TDP1 CPT: -0.7%; DT40 TDP1 no CPT: -15.1%; HT1080NT lethal: 4.8%; 12-LOX inh: 0.0%; HT1080 IDH1KD tx: -1.1%

Results for COc1ccccc1CCn1cnc(Cc2ccccc2)c1C(C)C ?
IL-1B inflam inh: -51.8*; DT40 TDP1 CPT: 7.31µM*; DT40 TDP1 no CPT: 7.31µM*; HT1080NT lethal: inconclusive; 12-LOX inh: -18.0%; HT1080 IDH1KD tx: inconclusive

How did O=C(OCc1ccccc1)c1cccnc1Cl do in these assays?
IL-1B inflam inh: -0.2; DT40 TDP1 CPT: 1.7%; DT40 TDP1 no CPT: -17.1%; HT1080NT lethal: 15.2%; 12-LOX inh: 6.4%; HT1080 IDH1KD tx: 12.8%

How did CCOC(=O)c1cc(-c2ccccc2)n(CCCC(=O)Nc2ccc(C(C)C)cc2)c1C do in these assays?
DT40 TDP1 CPT: inconclusive; DT40 TDP1 no CPT: 20.6µM*; 12-LOX inh: -13.2%

Results for Cc1nc(CN2C[C@H](C(=O)NCc3cccc(F)c3)C[C@@H]2c2ccc(F)cc2)cs1 ?
12-LOX inh: -15.1%[176 µM]

Results for Cc1ccc(N(NC(=O)C(O)(c2ccccc2)c2ccccc2)C(=O)CCl)cc1 ?
IL-1B inflam inh: -97.7*; DT40 TDP1 CPT: 4.11µM*; DT40 TDP1 no CPT: 5.17µM*; HT1080NT lethal: 5.17µM*; 12-LOX inh: -30.0%; HT1080 IDH1KD tx: 5.8µM*

What do the screens show for `CC1=C(C(=O)Nc2ccc(Cl)cc2)C(c2ccccc2C)n2ncc(C(=O)Nc3ccc(C)cc3)c2N1` (configuration not stated)?
DT40 TDP1 CPT: 7.31µM*; DT40 TDP1 no CPT: 7.31µM*; 12-LOX inh: 2.3%

Results for Cc1ccc(CC(=O)Nc2cccc(C(=O)N3CCc4sccc4C3)c2C)cc1 ?
12-LOX inh: 4.0%

What do the screens show for `CCOc1ccc(S(=O)(=O)N2CC(=O)Nc3ccccc32)cc1C#N`?
IL-1B inflam inh: 5.2; DT40 TDP1 CPT: -15.3%; DT40 TDP1 no CPT: -4.8%; HT1080NT lethal: 6.5%; 12-LOX inh: -13.5%; HT1080 IDH1KD tx: 6.1%

How did CC(C)Cc1ccc(C(C)NC(=O)C2CC2C)cc1 (configuration not stated) do in these assays?
12-LOX inh: 18.3%

How did Cn1nc(C(C)(C)C)cc1NC(=O)C1(C)CCN1C(=O)CC(c1ccccc1)c1ccccc1 (configuration not stated) do in these assays?
IL-1B inflam inh: -19.8; DT40 TDP1 CPT: 18.4µM*; DT40 TDP1 no CPT: 18.4µM*; HT1080NT lethal: 5.9%; 12-LOX inh: -1.9%; HT1080 IDH1KD tx: -6.1%

How did Cc1ccc(-n2c(C)cc(C(=O)COC(=O)c3c(C)noc3C)c2C)cc1 do in these assays?
IL-1B inflam inh: -58.0*; DT40 TDP1 CPT: 9.2µM*; DT40 TDP1 no CPT: 9.2µM*; HT1080NT lethal: -23.9%; 12-LOX inh: -15.6%; HT1080 IDH1KD tx: -20.5%

What do the screens show for `O=C(c1ccccn1)N1CCC(Nc2cccnc2)C1` (configuration not stated)?
12-LOX inh: 36.2%

Results for COc1ccc(C2c3ccc4ccccc4c3Oc3ncn(CCCO)c(=N)c32)cc1 (configuration not stated) ?
IL-1B inflam inh: -69.2*; DT40 TDP1 CPT: inconclusive; DT40 TDP1 no CPT: inconclusive; HT1080NT lethal: 18.4µM*; 12-LOX inh: inconclusive; HT1080 IDH1KD tx: inconclusive

How did O=C(CSc1nnc(-c2cccs2)n1-c1ccccc1)c1ccc2c(c1)OCCO2 do in these assays?
IL-1B inflam inh: -3.4; DT40 TDP1 CPT: -19.3%; DT40 TDP1 no CPT: -21.6%; HT1080NT lethal: 5.3%; 12-LOX inh: 6.3%; HT1080 IDH1KD tx: 8.2%

How did CC1Cc2ccccc2N1S(=O)(=O)c1cccs1 (configuration not stated) do in these assays?
IL-1B inflam inh: 0.0; DT40 TDP1 CPT: 20.6µM*; DT40 TDP1 no CPT: 16.4µM*; HT1080NT lethal: 0.7%; 12-LOX inh: -26.9%; HT1080 IDH1KD tx: -11.3%

What do the screens show for `S=C1NC[C@H](Cc2ccccc2)N1CC1CCN(CCCC2CCCC2)CC1`?
IL-1B inflam inh: -66.6*; DT40 TDP1 CPT: inconclusive; DT40 TDP1 no CPT: inconclusive; HT1080NT lethal: -10.8%; 12-LOX inh: -17.8%; HT1080 IDH1KD tx: -0.3%

How did O=C(Nc1ccc(N2CCN(C(=O)c3ccccc3)CC2)cc1)c1ccc2c(c1)OCO2 do in these assays?
IL-1B inflam inh: -78.4*; DT40 TDP1 CPT: 14.6µM*; DT40 TDP1 no CPT: 18.4µM*; HT1080NT lethal: -0.3%; 12-LOX inh: -5.8%; HT1080 IDH1KD tx: -12.6%

How did Cc1[nH]c2ccccc2c1NC(=O)CN1CCN(c2cccc(C(F)(F)F)c2)CC1 do in these assays?
IL-1B inflam inh: 7.7; DT40 TDP1 CPT: inconclusive; DT40 TDP1 no CPT: inconclusive; HT1080NT lethal: 18.4µM*; 12-LOX inh: 364.3%; HT1080 IDH1KD tx: inconclusive

How did NS(=O)(=O)c1ccc(Sc2nc3ccccc3s2)c([N+](=O)[O-])c1 do in these assays?
IL-1B inflam inh: -99.2*; DT40 TDP1 CPT: 9.2µM*; DT40 TDP1 no CPT: 10.3µM*; HT1080NT lethal: inconclusive; 12-LOX inh: 141.4%; HT1080 IDH1KD tx: 7.31µM*

Results for O=C(/C=C/c1ccc([N+](=O)[O-])cc1)OCC(=O)C12CC3CC(CC(C3)C1)C2 ?
12-LOX inh: -23.0%
